These results are taken from PubChem BioAssay AID602438 (Sanford-Burnham Center for Chemical Genomics, 2012).

Each structure is given as a SMILES string. Several values for one entry are separate records, joined by “and”; a condition that tells them apart may be missing. Identical values can stand only once. The whole screen tested about 360,000 compounds, of which about 3,100 (0.86%) were called active. This excerpt belongs to a sample that is enriched for actives. Values without a mark were called inactive.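 How the source made its calls: active means inhibition or corrected inhibition above about 18%, plus a signal ratio from 0.5 to 1.5 (limit read from the data, passing the limit was not always enough); inactive means the rest.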

Chain of Neuropilin-1 (Homo sapiens) (O14786 whole entry, looked up): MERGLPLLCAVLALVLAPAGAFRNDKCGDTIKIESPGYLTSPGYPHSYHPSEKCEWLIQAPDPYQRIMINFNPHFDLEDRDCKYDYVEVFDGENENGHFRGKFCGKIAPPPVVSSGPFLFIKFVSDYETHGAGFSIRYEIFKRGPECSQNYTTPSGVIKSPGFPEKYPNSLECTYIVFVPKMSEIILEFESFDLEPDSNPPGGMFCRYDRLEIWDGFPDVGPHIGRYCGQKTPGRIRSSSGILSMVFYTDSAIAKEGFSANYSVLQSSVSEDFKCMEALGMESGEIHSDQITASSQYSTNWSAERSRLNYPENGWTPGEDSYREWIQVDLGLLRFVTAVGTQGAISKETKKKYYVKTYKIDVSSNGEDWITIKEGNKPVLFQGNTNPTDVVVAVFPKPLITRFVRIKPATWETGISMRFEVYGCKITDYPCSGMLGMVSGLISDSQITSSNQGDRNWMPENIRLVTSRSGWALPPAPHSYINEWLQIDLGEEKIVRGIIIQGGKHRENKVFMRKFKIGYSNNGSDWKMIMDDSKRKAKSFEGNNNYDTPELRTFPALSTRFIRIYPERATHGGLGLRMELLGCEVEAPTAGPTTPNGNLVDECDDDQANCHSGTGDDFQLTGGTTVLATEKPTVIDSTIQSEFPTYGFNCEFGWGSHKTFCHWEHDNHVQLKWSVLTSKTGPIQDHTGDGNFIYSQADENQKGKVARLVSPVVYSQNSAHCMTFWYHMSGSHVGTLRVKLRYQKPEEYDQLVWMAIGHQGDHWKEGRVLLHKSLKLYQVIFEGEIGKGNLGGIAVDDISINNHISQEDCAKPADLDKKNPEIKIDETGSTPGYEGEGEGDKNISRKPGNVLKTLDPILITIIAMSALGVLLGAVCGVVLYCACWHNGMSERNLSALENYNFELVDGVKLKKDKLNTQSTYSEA

The experiment has as its target Neuropilin-1 (Homo sapiens) (UniProt O14786). As to the kind of experiment: modulators of CendR peptide binding to NRP-1, primary screen, biochemical, fluorescence polarization, uHTS (AID 602438). Particulars: FAM-RPARPAR peptide binding to NRP-1, fluorescence polarization; at 25 µM; hits give high values. In general terms: Polarisation of emitted light reports the rotation of a fluorescent probe.
One may read the inhibition as the relative decrease from the control value, in per cent. `CC1CCCCC12NC(=O)N(CC(=O)Nc1ccc(S(=O)(=O)Nc3ncccn3)cc1)C2=O` (stereo not given): the inhibition was -8.9%.
Take `CC1(C)SC2C(NC(=O)COc3ccccc3)C(=O)N2C1C(=O)O` (stereo not given): the inhibition is -22.6% and -10.8%.
With `N#CCN(C(=O)COC(=O)C1CC2CCCC(C1)C2=O)c1ccccc1` (stereo not given) the figure was -17.5%; with `COc1ccc(Cl)cc1NC(=O)C(C)N1CCc2ccccc21` (stereo not given), 23.1% (active).
Consider `Cc1ccc(-c2noc(C3CCCN(C(=O)c4cccc(Cl)c4)C3)n2)o1` (stereo not given), for which the inhibition is 3.6%.
With `CCOC(=O)CSc1nc(N2CCOCC2)c2c(c1C#N)CC(C(C)C)OC2` (stereo not given) the figure was -2%; with `Cc1ccc(S(=O)(=O)/N=C2\C=C(NS(=O)(=O)c3ccc(C)cc3)C(=O)c3ccccc32)cc1`, 24.8%; with `O=C(O)c1ccc(COc2c(F)c(F)cc(F)c2F)o1`, 45.5% (active).
Turning to `Cn1cccc1C1(C(F)(F)F)NCCNC1=O` (stereo not given), the inhibition was -1.4%.
Consider `Cc1cc(C)c(C(=O)CSc2nc(C)cc(=O)[nH]2)c(C)c1`, for which the inhibition is 26.7% (active).
In the case of `CSc1nnnn1-c1c(C)cc(C)cc1C`, the inhibition was 9.3%.
Consider `COc1cc(C2C(C(=O)c3sc(C)nc3C)=C(O)C(=O)N2CCN(C)C)cc(OC)c1OC` (stereo not given), for which the inhibition was 0.6%.
The value for `COc1ccc(S(=O)(=O)NC(C)C(=O)NCc2ccncc2)cc1Cl` (stereo not given) was 22.5% (active); that for `CCN(CC)c1ccc(C2C3CCCCC3(O)CCN2CC(=O)Nc2ccccc2)cc1` (stereo not given) was -12.5%; that for `CCOC(=O)CSc1ccccn1` was 2.8%.
Consider `Cc1nc2ccc(C(=O)O)cc2[nH]1`, for which the inhibition is 24.6% (active).
The value for `NNC(=O)C1CCCn2c1nc1sc3c(c1c2=O)CCCC3` (stereo not given) was 1.2%.
In the case of `O=C1C2C3C=CC(C3)C2C(=O)N1c1ccc(-c2nc3ccccc3c(=O)o2)cc1` (stereo not given), the inhibition was 0.6%.
Take `CN(Cc1ccccc1)C(=O)C1CCCN(c2ncnc3c2nc2n3CCCCC2)C1` (stereo not given): the inhibition was 10%.
As to `CCCNC(=O)c1onc(CSc2ccc(F)cc2)c1C(=O)NC(C)C`, the inhibition was 5.5%.
Consider `COc1cc(OC)cc(C(=O)NC(C(=O)N2CCC2)C(C)C)c1` (stereo not given), for which the inhibition was -2.9%.
For `O=C(NCC1CCCO1)c1ccccc1-c1nc(-c2ccccc2Cl)no1` (stereo not given), the inhibition was 8%.
Turning to `CCOC(=O)CCC(NC(=O)c1ccc(CNc2nc3cc(C(F)(F)F)ccc3nc2C(=O)OCC)cc1)C(=O)OCC` (stereo not given), the inhibition was -1.5%.
With `CC1COc2ccccc2N1S(=O)(=O)c1ccccc1` (stereo not given), the inhibition was 8.8%.
With `COc1ccc(Cl)cc1NC(=O)CN(C)C(=O)CCCc1c[nH]c2ccccc12` the figure was 7.5%; with `COc1ccc(Cl)cc1S(=O)(=O)N1CCC(O)(c2ccc(Cl)cc2)CC1`, 3%.
The value for `Cc1ccc(N(C(=O)c2ccc(CN3CCOCC3)o2)C(C(=O)NCCC(C)C)c2cccs2)c(C)c1` (stereo not given) was 26.1% (active); that for `CCN=C1S/C(=C\c2cc(Br)ccc2OCC(=O)OCC)C(=O)N1CC` was -10.1%; that for `S=c1[nH]nc(Nc2ccccc2)s1` was 0.6%.
The value for `COc1ccccc1NC(=O)COC(=O)CNC(=O)C1CCCCC1` was 9.6%; that for `CCCc1cc(=O)oc2c(C)c(OC(C)C(=O)NCC(O)c3ccccc3)ccc12` (stereo not given) was 22.4% (active); that for `CCN(CC(=O)Nc1c(F)cccc1F)C(=O)c1ccc(-c2ccccc2)cc1` was 4.3%.
On to `CCOC(=O)c1[nH]c2ccc(C)cc2c1N=C(C)N(C)C`, for which the inhibition was 28.1% (active).
For the molecule `CCN(CC)S(=O)(=O)c1ccc2[nH]cc(C(=O)NCCc3ccccc3)c(=O)c2c1`, the inhibition is 8.6%.
The value for `CCOC(=O)C1=CC[C@@H](c2ccncc2)N(S(=O)(=O)c2ccc(C)cc2)C1` was 13.9%; that for `Cc1cc(NS(=O)(=O)c2ccc(NC(=O)C(C)Oc3cccc(C)c3C)cc2)nc(C)n1` (stereo not given) was -7.8%; that for `COc1cccc(OC)c1C(=O)N1CCN(Cc2cccnc2)CC1` was 1.8%.
With `Cc1ccc(S(=O)(=O)N(CC(=O)Nc2cccnc2)c2ccc(Br)cc2)cc1` the figure was 0.4%; with `Cc1ccc2c(c1)N(CCCC(=O)NCc1cccnc1)C(=O)CO2`, 12.9%.
With `COc1ccccc1NC(=O)CCCc1c[nH]c2ccccc12` the figure was 65.3% (active).
For `CCOC(=O)C1=C(N)N2C(=O)C(C)SC2=C(C(=O)OCC)C1c1cc(OC)c(OC)c(OC)c1` (stereo not given), the inhibition is 6.5%.
With `CC(=O)/C(=N\Nc1ccc(Cl)cc1Cl)Sc1cccc2cccnc12`, the inhibition is 61.1% (active).
With `Cc1cc(S(=O)(=O)c2cc3ccc(O)c(C)c3oc2=O)ccc1F` the figure was 6%; with `COc1ccc(CCN=C2SCC(=O)N2Cc2ccccc2)cc1OC`, 32.3% (active).
For `COc1ccc(Cl)cc1S(=O)(=O)N1CCN(CC(=O)C(C)(C)C)CC1`, the inhibition is 21.7% (active).
For the molecule `O=C(C[n+]1cc(-c2ccc(Cl)c(Cl)c2)n2c1CCC2)c1cccs1`, the inhibition is -11.8%.
The value for `COC(=O)[C@@]1(Cc2ccc(F)cc2)[C@H]2c3cc(C(=O)N4CCCC4)n(C[C@H](O)CO)c3C[C@H]2CN1C(=O)c1ccccc1` was -11.6%; that for `COc1cc([N+](=O)[O-])ccc1NC(=S)N1CCN(c2ccccn2)CC1` was 32.1% (active); that for `O=C1Nc2ccccc2-n2nnnc2C1N1CCN(c2cccc(C(F)(F)F)n2)CC1` (stereo not given) was 3.4%.
`O=C(c1c(F)cccc1Cl)N1CCN(S(=O)(=O)c2ccc3c(c2)OCCCO3)CC1`: the inhibition is 2.8%.
Regarding `CCNC(=O)N(CC)C[C@H]1N[C@@](CC)(C(=O)OC)[C@H]2C(=O)N(Cc3ccccc3)C(=O)[C@@H]12`, the inhibition was -9.5%.
As for `CCOC(=O)N1CCN(Cc2nc3c(c(=O)n(C)c(=O)n3C)n2Cc2ccccc2)CC1`, the inhibition was -7.4%.
Take `CCOC(=O)c1ccc2[nH]c3c(c2c1)CCCC3NC=O` (stereo not given): the inhibition was -0.5%.
As to `Cc1cccc(NS(=O)(=O)c2cc(Cl)ccc2Cl)n1`, the inhibition is 7.9%.
As for `CNc1nc(=O)n(C2CCCO2)cc1C` (stereo not given), the inhibition was -12.3%.
For the molecule `CSCCC(NS(=O)(=O)c1ccc(C)cc1)C(=O)N(C)CC(=O)Nc1ccccc1Br` (stereo not given), the inhibition was 3.9%.
The value for `COc1ccc(CCN=C2SCC(=O)N2C)cc1OC` was 0.9%; that for `COc1cc(C2c3cc4c(cc3C(O)C3COC(=O)C23)OCO4)cc(OC)c1OC` (stereo not given) was -3.6%.
`COc1ccccc1C(=O)COC(=O)CSCC(=O)Nc1cc(C)on1`: the inhibition is -0.2%.
Turning to `Cc1c(CC(=O)N2CCN(C(=O)C3COc4ccccc4O3)CC2)c(=O)oc2c(O)c(O)ccc12` (stereo not given), the inhibition is -49.5%.
